In the supplement of paper PMC3545927:
Some of the results follow. The true hit rate is not given.

Biological target: furin, P09958
Assay: furin cleavage Z-score vs untreated control; higher = more cleavage, active = 3.5 or more, inactive = 1 or less, 8 variable residues between constant flanks
Protocol: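 Multiplexed peptide-cDNA fusion cleavage assay. 8-mer variable peptides flanked by constant Cys-Ala (N-term) and Ala-Gly-Asn-Ala-Ser-Ala-Ser-Ala (C-term) and conjugated to a cDNA oligonucleotide were bead-immobilised via the N-terminus. They were treated with purified furin at a 1:10 enzyme:substrate ratio in 50 mM HEPES pH 7.5, 1 mM CaCl2, 100 mM NaCl for 7.5, 15 or 30 min. Released cDNA was counted by next-generation sequencing, and log counts versus no-furin controls were lowess-adjusted and converted to robust Z-scores.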

Chain of furin, P09958 (P09958 whole entry): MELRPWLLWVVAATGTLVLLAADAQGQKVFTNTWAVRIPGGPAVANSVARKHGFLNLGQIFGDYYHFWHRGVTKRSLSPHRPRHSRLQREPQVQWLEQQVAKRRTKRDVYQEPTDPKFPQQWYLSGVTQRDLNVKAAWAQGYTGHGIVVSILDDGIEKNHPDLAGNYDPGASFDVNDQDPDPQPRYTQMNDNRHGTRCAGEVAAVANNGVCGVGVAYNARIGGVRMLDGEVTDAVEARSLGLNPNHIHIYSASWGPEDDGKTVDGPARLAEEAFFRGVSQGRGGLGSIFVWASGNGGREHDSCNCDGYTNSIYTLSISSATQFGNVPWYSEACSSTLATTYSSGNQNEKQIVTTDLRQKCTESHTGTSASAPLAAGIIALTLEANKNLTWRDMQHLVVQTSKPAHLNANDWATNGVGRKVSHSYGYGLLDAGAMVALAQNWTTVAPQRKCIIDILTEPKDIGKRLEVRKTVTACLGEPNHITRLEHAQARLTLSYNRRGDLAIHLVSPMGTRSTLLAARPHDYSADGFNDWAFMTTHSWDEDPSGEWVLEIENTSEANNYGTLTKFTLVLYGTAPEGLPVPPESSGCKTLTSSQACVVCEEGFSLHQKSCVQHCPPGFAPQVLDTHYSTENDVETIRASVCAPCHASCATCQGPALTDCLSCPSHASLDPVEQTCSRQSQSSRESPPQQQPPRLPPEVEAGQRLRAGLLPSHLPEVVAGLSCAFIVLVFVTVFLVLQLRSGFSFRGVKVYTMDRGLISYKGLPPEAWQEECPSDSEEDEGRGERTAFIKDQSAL

Row | Sequence | furin cleavage Z-score (7.5 min) | furin cleavage Z-score (15 min) | furin cleavage Z-score (30 min)
1 | CATTPCFGSWAGNASASA [HC66] | 0.204 (inactive) | 0.119 (inactive) | -0.471 (inactive)
2 | CARKRRKGKAAGNASASA [FS-2973] | -1.27 (inactive) | 1.85 | 0.732 (inactive)
3 | CARKRRAPLAAGNASASA [FS-2698] | 6.06 (active) | 7.82 (active) | 7.26 (active)
4 | CARPFRQVLAAGNASASA [FS-2738] | -0.792 (inactive) | 0.095 (inactive) | -0.451 (inactive)
5 | CARKRRRQHGAGNASASA [FS-2974] | -0.939 (inactive) | -0.0293 (inactive) | 0.389 (inactive)
6 | CARKRRAPHGAGNASASA [FS-2493] | 4.63 (active) | 5.64 (active) | 5.6 (active)
7 | CALSTTGEIPAGNASASA [HC844] | 0.383 (inactive) | -0.16 (inactive) | 0.771 (inactive)
8 | CARRKRFPGKAGNASASA [FS-1918] | 0.56 (inactive) | 2.63 | 3.28
9 | CARRKRAGGGAGNASASA [FS-2067] | 4.24 (active) | 4.92 (active) | 5.33 (active)
10 | CARRKRLRHRAGNASASA [FS-3054] | -0.105 (inactive) | -0.397 (inactive) | -1.97 (inactive)
11 | CARRKRRQTGAGNASASA [FS-2516] | 8.82 (active) | 9.35 (active) | 7.88 (active)
12 | CARSCRILHKAGNASASA [FS-2457] | 0.718 (inactive) | 0.25 (inactive) | 0.502 (inactive)
13 | CARRKRIVGGAGNASASA [FS-2228] | 0.169 (inactive) | 1.22 | 2.08
14 | CARRKRKSQRAGNASASA [FS-2402] | 1.07 | 2.8 | 3.58 (active)
15 | CARRKRRHHKAGNASASA [FS-1969] | 1.16 | 4.53 (active) | 5.66 (active)
16 | CAHLEVVTSTAGNASASA [HC2275] | -0.0236 (inactive) | -0.0472 (inactive) | -0.103 (inactive)
17 | CAVTPCSAHLAGNASASA [HC2470] | -2.91 (inactive) | -0.94 (inactive) | -1.39 (inactive)
18 | CATSLTGRDKAGNASASA [HC683] | 0.711 (inactive) | 0.726 (inactive) | 0.633 (inactive)
19 | CAVCTTPCSGAGNASASA [HC1950] | -1.68 (inactive) | 1.7 | 0.388 (inactive)
20 | CAHSTDATSIAGNASASA [HC820] | 0.202 (inactive) | -1.29 (inactive) | 0.297 (inactive)
21 | CATIETITLPAGNASASA [HC896] | -1.51 (inactive) | 0.877 (inactive) | -0.833 (inactive)
22 | CAMEFCSQHLAGNASASA [HC1707] | 0.147 (inactive) | 0.288 (inactive) | -0.0248 (inactive)
23 | CAMEEVSQHLAGNASASA [HC3] | 0.556 (inactive) | 1.13 | 2.1
24 | CARRKRQVRRAGNASASA [FS-2370] | 6.85 (active) | 8.4 (active) | 6.39 (active)

Row | Sequence | furin cleavage Z-score (7.5 min) | furin cleavage Z-score (15 min) | furin cleavage Z-score (30 min)
25 | CARRKRQIYGAGNASASA [FS-3055] | 2.2 | 5.1 (active) | 6.81 (active)
26 | CARRKRDLDGAGNASASA [FS-3052] | 11.5 (active) | 11.4 (active) | 8.25 (active)
27 | CARRVRDKDGAGNASASA [FS-2300] | 0.77 (inactive) | 1.62 | 2.04
28 | CARRKRQVYGAGNASASA [FS-3204] | 6.12 (active) | 7.43 (active) | 7.08 (active)
29 | CARRKKSQDGAGNASASA [FS-1775] | 0.168 (inactive) | -0.316 (inactive) | 0.531 (inactive)
30 | CASTGCSAHLAGNASASA [HC2516] | -1.2 (inactive) | 0.402 (inactive) | -0.12 (inactive)
31 | CAFNLRMKRDAGNASASA [FS-525] | 14.3 (active) | 12.3 (active) | 10.8 (active)
32 | CATNLRIKRDAGNASASA [FS-568] | 14.5 (active) | 15.3 (active) | 10.7 (active)
33 | CAVREVPCHRAGNASASA [HC2430] | -1.53 (inactive) | -1.03 (inactive) | -0.128 (inactive)
34 | CARPGRRVCAAGNASASA [FS-3259] | -0.847 (inactive) | -1.4 (inactive) | -1.34 (inactive)
35 | CARPGRRGRPAGNASASA [FS-492] | -0.496 (inactive) | -1.23 (inactive) | -0.0754 (inactive)
36 | CAKRWRRGRAAGNASASA [FS-1596] | 6.85 (active) | 6.38 (active) | 4.94 (active)
37 | CAKPGRRGRAAGNASASA [FS-452] | 6.38 (active) | 5.76 (active) | 4.89 (active)
38 | CAPEMEECSQAGNASASA [HC1799] | 0.387 (inactive) | 0.44 (inactive) | 0.854 (inactive)
39 | CARYKKAVFRAGNASASA [FS-3135] | 2 | 0.2 (inactive) | 2.99
40 | CARYKRMVERAGNASASA [FS-2537] | 7.23 (active) | 7.48 (active) | 6.63 (active)
41 | CARERRDSGVAGNASASA [FS-2486] | -0.528 (inactive) | -0.224 (inactive) | 0.24 (inactive)
42 | CARYKRKSDEAGNASASA [FS-3177] | 5.32 (active) | 5.6 (active) | 5.8 (active)
43 | CARNVRFSDEAGNASASA [FS-2223] | 0.545 (inactive) | -0.141 (inactive) | -1.68 (inactive)
44 | CARERRDAGRAGNASASA [FS-2137] | 9.55 (active) | 10.7 (active) | 9.14 (active)
45 | CARERREVVRAGNASASA [FU3] | 10.2 (active) | 11.3 (active) | 10.9 (active)
46 | CARERRRAAKAGNASASA [FS-2550] | 0.778 (inactive) | 0.314 (inactive) | 1.46
47 | CARYKRKMTQAGNASASA [FS-1979] | -0.853 (inactive) | -0.612 (inactive) | -0.101 (inactive)
48 | CARERRWDRGAGNASASA [FS-2010] | -1.3 (inactive) | -0.408 (inactive) | 1.72
